LmPK inhibitor: LmPK (Leishmania mexicana) enzyme inhibition; 290,000 tested, 0.37% active; Potency, µM (titrated, usually from 57.5 µM), inactives show top-dose activity change, negative = inhibition, hits mostly inhibitors; purified LmPK, Kinase-Glo ATP luminescence, 1 h; also: % is scaled to controls: 0 for no effect and ±100 for the full control effect
Target sequence (Q27686 whole entry, looked up): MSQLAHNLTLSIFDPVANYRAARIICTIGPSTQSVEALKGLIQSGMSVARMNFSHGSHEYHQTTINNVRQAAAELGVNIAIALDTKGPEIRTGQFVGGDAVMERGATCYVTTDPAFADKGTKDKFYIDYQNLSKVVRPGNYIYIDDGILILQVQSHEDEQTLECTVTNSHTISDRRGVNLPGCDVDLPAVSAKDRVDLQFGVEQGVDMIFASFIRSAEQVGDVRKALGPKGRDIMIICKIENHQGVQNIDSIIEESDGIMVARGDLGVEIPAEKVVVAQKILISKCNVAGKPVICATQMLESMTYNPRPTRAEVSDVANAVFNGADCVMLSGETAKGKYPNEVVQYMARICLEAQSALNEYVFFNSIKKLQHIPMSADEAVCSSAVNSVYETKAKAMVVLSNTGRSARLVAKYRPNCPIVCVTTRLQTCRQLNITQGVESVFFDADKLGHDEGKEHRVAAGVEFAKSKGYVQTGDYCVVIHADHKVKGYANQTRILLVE
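Kinase-Glo luminescence read after 1 h RT reaction of 0.1 nM LmPK with 0.5 mM PEP and 0.1 mM ADP. Activity scaled between uninhibited and enzyme-free controls.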
RE007 growth inh: less growth of the S. pombe RE007 Vpr strain; S. pombe RE007 Vpr strain, BacTiter-Glo ATP luminescence, 24 h; Potency, µM (highest dose often 92.2 µM), for the others: top-dose activity change, negative = less growth, usual class: inhibitors; 360,000 tested, 0.21% active; AID 651644; active = well fitted falling curve with a large enough effect; inconclusive = small, poorly fitted or top-dose-only effect; inactive = no such curve, though single readings can be large or run the other way; also: % is scaled to controls: 0 for no effect and ±100 for the full control effect; nearly all actives have a fitted effect of over 50% in size
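Fission yeast RE007 carrying one integrated HIV-1 vpr copy, seeded at OD 0.01 in PMG+AL medium with 23 nL pinned compound. Grown 24 h at 30 degrees; viability read by BacTiter-Glo luminescence after 5 min.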
NS1 function inh: blocks influenza NS1 protein function; Potency, µM (series often up to 46.1 µM), for inactives: top-dose activity, positive = more growth; 270,000 tested, 0.4% active; AID 2326; calls by dose curve; also: actives are rising curves; nearly all actives have a fitted effect of over 50% in size
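A cell-based growth assay was used: compounds that relieve NS1-induced slow growth of budding yeast raise OD600. Assay medium was yeast nitrogen base with ammonium sulphate and -URA supplement, pH 6.0, with 2% galactose.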
TbPYK inhibitor: inhibitors of Trypanosoma brucei pyruvate kinase | 410,000 tested, 0.12% active | TbPYK enzyme, Kinase-Glo Plus ATP luminescence, 45 min | AID 624173 | Potency, µM (series often up to 76.8 µM), without a hit: top-dose activity, negative = inhibition, hits mostly inhibitors; also: % is scaled to controls: 0 for no effect and ±100 for the full control effect; nearly all actives have a fitted effect of over 50% in size
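ADP (130 uM final) triggers the TbPYK reaction after compound addition; incubation is 45 min at room temperature. Kinase-Glo Plus is then added and luminescence imaged. Normalized data are fitted to concentration-effect curves.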
AMA1-RON2 inh: AMA1-RON2 (P. falciparum) interaction inhibition. 360,000 tested, 0.2% active. AlphaScreen AMA1-biotinylated RON2 peptide binding. Potency, µM (top dose mostly 58.2 µM), inactives show at the highest dose activity change, negative = inhibition, actives largely listed as inhibitors;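 also: 0% = vehicle wells and -100% = peptide control; nearly all actives have a fitted effect of over 45% in size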
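AMA1 (3D7) with his tag at 25 nM final met compounds first, then biotinylated RON2 peptide at 25 nM; detection used donor plus acceptor beads, 10 µg/mL apiece, read by AlphaScreen after 30 min at room temperature.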
* = called active by the depositor; ? = inconclusive; . = not tested or not shown; [ ] = dose if it differs, or a comment. Rows were chosen to be rich in hits. Some 0.92% of all compounds tested hit in one or more screens of this group. Unless noted, calls follow the shape of the dose curve; as a rule, active = well fitted curve in the direction sought with a large enough effect; inconclusive = small, poorly fitted or top-dose-only effect, or another doubt; inactive = no such curve, though single readings can be large; an effect the other way counts as inactive or inconclusive. Potency is read from the fitted curve at half-maximal effect.

SMILES | LmPK inhibitor | RE007 growth inh | NS1 function inh | TbPYK inhibitor | AMA1-RON2 inh
COC(=O)C1=C(C)NC(=O)/C1=C\c1cc(C)n(-c2ccccc2F)c1C | 0% | 2% | 3% | -15% | 2%
CCOc1ccc(NCc2nc3ccccc3n2CCOc2ccccc2)cc1 | -3% | ? | 18% | 0% | 14µM*
S=c1[nH]nc(-c2ccc(Cl)cc2Cl)n1-c1ccc2c(c1)OCCO2 | ? | 2% | 15% | 6.3µM* | 84%
Cc1ccc(N2C(=O)C3C4C=CC(CNC(=S)Nc5ccc(F)cc5)(O4)C3C2=O)cc1 (stereo unspecified) | -2% | 10µM* | -55% | -13% | 10%
CCN(CC)C1CC(=O)N(c2cccc(Cl)c2)C1=O (stereo unspecified) | -1% | 5.6µM* | -126% | -2% | -2%
Cc1cccc(NC(=O)c2onc3c2CCCC3)c1C | ? | 4µM* | -14% | -11% | 10%
CC(C)C(NC(=O)C(CC(=O)O)NC(=O)C(CCCCN)NC(=O)C(N)CCCN=C(N)N)C(=O)NC(Cc1ccc(O)cc1)C(=O)O (stereo unspecified) | . | . | . | -2% | .
O=C(Nc1ccc2c(c1)nc1n2CCSC1)c1ccccc1 | 16µM* | -15% | -11% | -18% | 26%
O=C(CCCc1ccccc1)NC1CC(=O)N(c2ccc(F)cc2)C1 (stereo unspecified) | . | . | . | -6% | .
COc1ccccc1CNc1ccc(N2CCCCC2)cc1 | 1% | -11% | -8% | -15% | ?
CN(C)c1ccc(N=Nc2nccs2)cc1 | . | ? | . | -8% | 11µM*
O=C(N/N=C\c1ccc2c(c1)OCO2)c1ccco1 | 14µM* | -27% | -12% | -22% | 11%
O=C(Nc1ncc([N+](=O)[O-])s1)c1cccs1 | 14µM* | 28µM* | -148% | ? | -6%
CCOC(=O)CC(=O)CSc1nc2ccc(C)cc2cc1C#N | 20µM* | -11% | -5% | ? | 24%
O=C(Sc1ccc(Cl)cc1)c1ccccn1 | . | 22µM* | . | -7% | 40%
Cc1ccc(NCCC(=O)c2cccc([N+](=O)[O-])c2)c(C)c1 | 0% | 5.6µM* | -36% | -6% | ?
NC(=O)Cn1c(=O)n(CCCCCC(=O)NCc2ccccc2Cl)c(=O)c2sccc21 | . | . | . | -2% | .
COc1ccc(-c2cc(C(=O)Oc3ccc(Br)cc3)c3ccccc3n2)cc1 | . | . | . | 1% | .
CCOc1cc(CNc2ccc(N(C)C)cc2)cc(Br)c1OCC(=O)NC(C)(C)C | 1% | ? | -19% | -12% | 25µM*
Cc1ccccc1CNC(=O)Nc1ccc2c(c1)N(C)C(=O)c1ccccc1S2 | . | . | . | 3% | .
COC(=O)c1nn(-c2ccc3c(c2)OCO3)cc1O | 18µM* | -21% | -29% | -1% | -3%
C[N+]1(CCF)[C@@H]2CC[C@@H]1CC(OC(=O)C(O)(c1ccccc1)c1ccccc1)C2 (stereo partly specified) | . | . | . | -5% | .
COC(=O)c1cnc(SC)nc1C | -1% | -3% | 2% | -4% | 2.8µM*
S=c1[nH]nc(-c2ccccc2)n1/N=C/c1cccs1 | ? | -13% | 11% | 11µM* | 10%
CC(C)N1[N]C(=C2C=c3cc(O)ccc3=N2)c2c(N)ncnc21 | . | . | . | 6% | .
SMILES | LmPK inhibitor | RE007 growth inh | NS1 function inh | TbPYK inhibitor | AMA1-RON2 inh
CN(C)c1ccc(N=Nc2ccccc2Br)cc1 | -9% | -9% | -3% | 3% | 11µM*
Cc1ccn2cc(-c3cc4ccccc4oc3=O)nc2c1 | 14µM* | -11% | -5% | -18% | 10%
Cc1ccc2c(c1)-c1c(ssc1=S)C(C)(C)N2C(=O)CSC1=NCCS1 | 3% | 3% | 29% | -12% | ?
O=C(COc1ccccc1)Nc1nccs1 | 14µM* | -9% | 0% | -16% | 0%
COc1cccc(CNc2ccc(N3CCCCC3)cc2)c1OC | 1% | 0% | ? | -16% | 35µM*
COc1ccc(C(=O)/C=C/Nc2cccc(O)c2)cc1 | 25µM* | -11%[3.69 µM] | -106% | . | 11%
CCN(CC(=O)Nc1ccc(OC)cc1)C(=O)c1ccc2c(c1)NC(=O)C(C)S2 (stereo unspecified) | . | 27% | . | 28µM* | 30%
CC(=O)c1cccc(N(C(=O)Cn2nnc3ccccc32)C(C(=O)NCc2ccccc2)c2ccc(F)cc2)c1 (stereo unspecified) | . | . | . | 4% | .
CCc1nnc(NS(=O)(=O)c2ccc(NC(=O)c3cc(Cl)ccc3Cl)cc2)s1 | 4% | 8% | 11% | -4% | -16%
CC(=O)NCCNc1nc2cc(-c3ccccc3CO)sc2c(=O)n1C | . | 28µM* | . | -5% | 3%
O=C1C=CC(=Nc2ccc3c(c2)Cc2ccccc2-3)O1 | . | 28µM* | . | -1% | -26%
c1ccc(-c2nnc(-c3ccccn3)s2)nc1 | 13µM* | -3% | 12% | ? | 11%
CCC1Oc2ccc(C)cc2N(CC(=O)N2CCN(c3ccccc3OC)CC2)C1=O (stereo unspecified) | . | . | . | 1% | .
COc1cc(C2CC(=O)N3CN(c4ccccc4C)CSC3=C2C#N)cc(OC)c1OC (stereo unspecified) | -3% | . | -15% | . | .
COc1ccc(C(=O)NCCc2sc(-c3cccc(F)c3)nc2C)cc1 | . | . | . | 0% | .
O=C(CCN1C(=O)C2CC=C(Cl)CC2C1=O)NCc1ccccc1 (stereo unspecified) | -1% | -4% | 2%[9.22 µM] | 2% | 10%
O=C(CCN1CCOCC1)c1ccc2c(c1)OCCO2 | 0% | 13µM* | -31% | 6% | 1%
CCCCCCCCCCCCCCNCCO | . | . | . | 2% | .
O=S(=O)(c1ccccc1)c1nc(-c2ccco2)oc1NCCCN1CCOCC1 | 1% | 13% | 7% | -5% | 3%
CC(=O)c1ccc(N=Nc2ccc(N(C)C)cc2)cc1 | ? | 14% | . | -12% | ?
COc1ccc(NC(=O)C(=S)N2CCCC2)cc1 | 0% | 16µM* | 4% | 1% | 13%
Cc1nn(C(=O)c2ccccc2)c(C)c1Sc1ccc(Cl)cc1 | . | . | . | 1% | .
COc1ccc(NCc2cc3cc4c(cc3n(CC(=O)Nc3ccc(C)c(C)c3)c2=O)OCO4)cc1 | . | . | . | -3% | .
O=C(C1CCN(C2CC(=O)N(c3ccc(Cl)cc3)C2=O)CC1)N1CCOCC1 (stereo unspecified) | -3% | 13µM* | -76% | -9% | 10%
COc1ccc(C(=O)Nc2cccc(C)c2)cc1 | 14µM* | -2%[3.69 µM] | -23% | . | 7%
